What all share (assay): glycan array binding signal (z-score within array); higher = stronger binding
What all share (conditions): glycan notation: IUPAC condensed, linker removed

Assay [1] has as its target GlcNAc(b1-2)Man(a1-3)[GlcNAc(b1-2)Man(a1-6)]Man(b1-4)GlcNAc(b1-4)[Fuc(a1-6)]GlcNAc. In outline: (§1)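 Glycan array data came from 3228 arrays in the Consortium for Functional Glycomics database, and only arrays with an available protein sequence were kept. Glycan names were put into IUPAC-condensed notation, and columns mapping to the same glycan were averaged. The binding signal is a within-array Z-score, averaged across arrays of one protein sequence run at different concentrations or buffers and across linkers. A negative Z-score can be read as non-binding.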

For assay [2], the target named is GlcNAc(b1-3)Gal(b1-4)GlcNAc(b1-3)Gal(b1-4)GlcNAc(b1-3)Gal(b1-4)GlcNAc(b1-3)Gal(b1-4)GlcNAc(b1-2)Man(a1-3)[GlcNAc(b1-3)Gal(b1-4)GlcNAc(b1-3)Gal(b1-4)GlcNAc(b1-3)Gal(b1-4)GlcNAc(b1-3)Gal(b1-4)GlcNAc(b1-2)Man(a1-6)]Man(b1-4)GlcNAc(b1-4)GlcNAc. In outline:
as §1

Assay [3] deals with GlcNAc(b1-3)Gal(b1-4)GlcNAc(b1-3)Gal(b1-4)GlcNAc(b1-3)Gal(b1-4)GlcNAc(b1-3)Gal(b1-4)GlcNAc(b1-2)Man(a1-3)[GlcNAc(b1-3)Gal(b1-4)GlcNAc(b1-3)Gal(b1-4)GlcNAc(b1-3)Gal(b1-4)GlcNAc(b1-3)Gal(b1-4)GlcNAc(b1-2)Man(a1-6)]Man(b1-4)GlcNAc(b1-4)[Fuc(a1-6)]GlcNAc. In outline:
as §1

Assay [4] has as its target GlcNAc(b1-3)Gal(b1-4)GlcNAc(b1-3)GalNAc. The method, boiled down:
as §1

Assay [5] concerns the target GlcNAc(b1-3)[GlcNAc(b1-6)]GalNAc. In outline: as §1
The target of a further assay is GlcNAc(b1-6)GalNAc. The method, boiled down: as §1
For the next assay, the target named is Kdn(a2-3)Gal(b1-4)Glc. In outline:
as §1

For assay [6], the target named is Man(a1-2)Man(a1-3)[Man(a1-6)]Man(a1-6)[Man(a1-2)Man(a1-3)]Man(b1-4)GlcNAc(b1-4)GlcNAc. The method, boiled down: as §1
Assay [7] has as its target Man(a1-3)[Man(a1-6)]Man(b1-4)GlcNAc(b1-4)GlcNAc. In outline: as §1
The target of assay [8] is Neu5Ac(a2-3)Gal(b1-4)[Fuc(a1-3)]GlcNAc(b1-3)Gal(b1-4)GlcNAc. In outline: as §1
The target of assay [9] is Neu5Ac(a2-3)Gal6S(b1-4)[Fuc(a1-3)]GlcNAc. The method, boiled down:
as §1

Assay [10] deals with Neu5Ac(a2-6)Gal(b1-3)GlcNAc(b1-3)[Gal(b1-4)GlcNAc(b1-6)]Gal(b1-4)Glc. In outline: as §1
The target of assay [11] is Neu5Ac(a2-8)Neu5Ac(a2-3)Gal(b1-3)GalNAc(b1-4)[Neu5Ac(a2-8)Neu5Ac(a2-3)]Gal(b1-4)Glc. In outline: as §1
Assay [12] concerns the target Neu5Ac(a2-8)Neu5Ac(a2-3)Gal(b1-4)GlcNAc. The method, boiled down:
as §1

Assay [13] addresses Neu5Gc(a2-3)Gal(b1-4)GlcNAc(b1-3)Gal(b1-4)GlcNAc(b1-2)Man(a1-3)[Neu5Gc(a2-3)Gal(b1-4)GlcNAc(b1-3)Gal(b1-4)GlcNAc(b1-2)Man(a1-6)]Man(b1-4)GlcNAc(b1-4)GlcNAc. The method, boiled down: as §1
The target in assay [14] is Neu5Gc(a2-6)Gal(b1-4)GlcNAc. In outline: as §1
Assay [15] addresses Neu5Gc(a2-8)Neu5Gc(a2-3)Gal(b1-4)GlcNAc. The method, boiled down: as §1

From the supplement of paper PMC8728848 come the findings set out here.

About 410 targets per protein were measured; listed, in parts, are those with the strongest signals and a random draw of the rest.

B1: Gal 3C (Homo sapiens), P17931 (protein)
chain: YGAPAGPLIVPYNLPLPGGVVPRMLITILGTVKPNANRIALDFQRGNDVAFHFNPRFNENNRRVIVCNTKLDNNWGREERQSVFPFESGKPFKIQVLVEPDHFKVAVNDAHLLQYNHRVKKLNEISKLGISGDIDLTSASYTMI
On to B1, for which the “glycan array binding signal (z-score)” value is -0.196 in assay [1]; 4.63 in [2]; 4.02 in assay [3]; -0.286 in assay [4]; -0.331 in [5]; -0.322 with GlcNAc(b1-6)GalNAc. For the same molecule, the “glycan array binding signal (z-score)” value is -0.237 in the assay with Kdn(a2-3)Gal(b1-4)Glc; -0.298 in assay [6]; -0.065 in assay [7]; -0.191 in [8]; -0.327 in assay [9]; -0.3 in assay [10]. For the same molecule, the “glycan array binding signal (z-score)” value was -0.226 in assay [11]; -0.266 in [12]; -0.152 in [13]; -0.31 in assay [14]; -0.336 in assay [15].
